Test results taken from ChEMBL document CHEMBL1201862, “PubChem BioAssay data set” (2004).
The whole screen tested about 18,000 compounds, of which about 1,200 (6.7%) were called active. Inconclusive results (about 16%) are left out. The calls are words filed in the database; no cut-off is given here. The sample as a whole holds a higher share of actives than the screen did.

Assay: qHTS for Inhibitors of binding or entry into cells for Marburg Virus.

Compound | Potency
COC(=O)[C@H]1[C@H]2C[C@@H]3c4[nH]c5cc(OC)ccc5c4CCN3C[C@H]2C[C@@H](OC(=O)c2cc(OC)c(OC)c(OC)c2)[C@@H]1OC | 355 µM (active)
NITROPRUSSIDE, CHEMBL2097081 | inactive; 562.3 nM
COC[C@@H]([C@H](O)[C@H](O)C(=O)NCC[C@H](C)c1nc(/C=C/C[C@@H]2O[C@]3(C[C@@H](O)[C@@H]2C)O[C@H]([C@H](C[C@H](O)[C@H](C)[C@H](O)[C@H](C)/C=C(C)/C(C)=C/C=C/C(C)=C\C#N)OC)[C@H](OP(=O)(O)O)C3(C)C)co1)N(C)C | 0.0411 µM (active)
